# Source: PubChem BioAssay AID2315 (National Center for Advancing Translational Sciences (NCATS), 2010)
# The campaign covered roughly 290,000 compounds. About 27,000 (9.3%) were called active. No stated cut-off is given here; in the data, active means inhibition mostly above about 28% (no sharp cut-off); inactive means mostly below about 43%. What follows is part of a selection rich in actives, with near analogues and random picks from the rest.
# Experiment: A qHTS for Small Molecule Inhibitors of Shiga Toxin; further: 0% is about no effect
# Settings: Vero cells, Shiga toxin protein synthesis inhibition reporter; at 38.7 µM, active compounds read high
row,SMILES,inhibition
1,COc1ccc(OC)c(NC(=O)C2CCCN2S(=O)(=O)c2cccc3nsnc23)c1 (stereo not drawn),-4.24% (inactive)
2,COc1ccc(N(CC(=O)NCCSCc2cccc(Cl)c2)S(C)(=O)=O)cc1,-2.69% (inactive)
3,COc1cc2c(C(=O)O)c(C)n(C)c2c2ccccc12,-4.47% (inactive)
4,N#C/C(=C1\CCCN1)c1nc(-c2ccccc2)cs1,76.5% (active)
5,O=C1CCN(Cc2ccccc2)CCN1[C@H](CSc1ccccc1)c1ccccc1,11% (inactive)
6,Cc1cc(C)cc(NC(=O)CCN2C(=O)c3ccccc3C2=O)c1,-3.25% (inactive)
7,O=C(N/C(=C\c1ccc([N+](=O)[O-])cc1)C(=O)N1CCOCC1)c1cccc(Br)c1,-35.2% (inactive)
8,Nc1nc(NC(=O)/C=C/c2ccccc2)nn1-c1ccccc1,27% (inactive)
9,Cc1cccc(C(=O)NCCCN2CCCC2=O)c1,-5.25% (inactive)
10,CN(C(=O)c1ccccn1)c1nnc(-c2ccccn2)s1,115% (active)
11,Clc1ccccc1SCc1nc2ccccc2[nH]1,79.4% (active)
12,O=C(CN1CCN(Cc2ccccc2)CC1)Nc1ccc(F)c(F)c1,14.5% (inactive)
13,COc1ccc(/C=C(\NC(=O)c2ccccc2)C(=O)NCCN2CCOCC2)cc1OC,1.37% (inactive)
14,N/C(=N\OC(=O)c1ccc2c(c1)OCO2)c1ccc(Br)cc1,73.3% (active)
15,O=C(CSc1ccc(-c2ccco2)nn1)Nc1cccc(F)c1,38.8% (inactive)
16,Cc1c(C(=O)N2CCCc3ccccc32)oc2ccccc12,33.8% (inactive)
17,CSc1nccc(NC(=O)c2ccc(C(C)(C)C)cc2)n1,71.6% (active)

row,SMILES,inhibition
1,O=C(c1cc(-c2ccc(Cl)cc2)on1)N1CCN(c2ccccc2)CC1,67.5% (active)
2,CCc1c(C)sc(NC(=O)/C=C/c2ccc3c(c2)OCO3)c1C(=O)OC,-7.04% (inactive)
3,Cc1ccc(C)c(NC(=O)c2ccc3nccnc3c2)c1,19.7% (inactive)
4,Cc1nc(N2CCCCC2)sc1C=O,17.8% (inactive)
5,CC(=O)c1ccc(OCC(O)CN2CCN(S(=O)(=O)c3cccc(Br)c3)CC2)cc1 (stereo not drawn),-10% (inactive)
6,O=C(CC(NC(=O)c1ccccc1)c1ccccc1)Nc1ccc(F)c(F)c1 (stereo not drawn),12.4% (inactive)
7,Cc1ccc(NC(=O)CCC(=O)c2ccc(Br)cc2)cc1,-4.63% (inactive)
8,Nc1ccc(SCCN2C(=O)c3ccccc3C2=O)cc1,85% (active)
9,CN(CC(=O)O)S(=O)(=O)c1ccc2oc3ccccc3c2c1,-10.6% (inactive)
10,c1ccc(-c2nnc(SCc3nc4ccccc4[nH]3)o2)cc1,36.1% (inactive)
11,CCC(C)(C)C1CCC(=NNC(=O)c2ccc(Br)o2)CC1 (stereo not drawn),123% (active)
12,Nc1ccc(Nc2ccccc2)cc1,-17% (inactive)
13,CN(C(=O)CSc1nnc(-c2c[nH]c3ccccc23)o1)C1CCS(=O)(=O)C1 (stereo not drawn),-1.73% (inactive)
14,COc1ccccc1OCCOc1ccc(/C=N/n2cnnc2)cc1,-21.9% (inactive)
15,COCCNC(=O)c1ccccc1NS(=O)(=O)c1ccc(C)c([N+](=O)[O-])c1,-5.37% (inactive)
16,Cc1nnc(SCc2nc3ccccc3nc2C)s1,-8.09% (inactive)
